Shn3 3UTR inh: Schnurri-3 reporter inhibition in Clone20 osteoblasts; Clone20 osteoblast Shn3 3'UTR firefly luciferase, 24 h; inhibition, % at 12.5 µM; hit rate 0.52% among 360,000;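 active = mean inhibition of at least 75% with every replicate also reaching 75%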;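 note: 0% = median of neutral control wells and 100% = pilot-screen positive control compound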
CF NFkB block: cystic fibrosis NF-kB activation inhibition; KKLEB NF-kB-GFP reporter, PAF-induced, GFP fluorescence overnight; inhibition, % at 5 µM; hit rate 0.86% among 360,000; AID 588850;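 active = at least 50% inhibition at 5 µM, scaled per plate between neutral and stimulator controls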;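 note: PAF is a Pseudomonas aeruginosa culture filtrate used as stimulus; plate controls were PAF-stimulated DMSO wells for no effect and unstimulated DMSO wells for full effect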
Peg3 promoter: inhibitors of Peg3 promoter; hit rate 1.7% among 360,000; AID 588405; HeLa PEG-Prom luciferase reporter, luminescence, overnight; inhibition, % at 20 µM;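 active = inhibition of at least 50% at 20 µM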
LMP1 NFkB inh: Epstein-Barr LMP1 NF-kappaB reporter inhibition; LMP1-induced NF-kappaB luciferase reporter cells, luminescence; inhibition, % at 12.5 µM; hit rate 0.69% among 350,000; AID 504558; in the data active = inhibition above about 41%;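 note: 0% = neutral control wells and 100% = reference inhibitor control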
KKLEB tox: reduces viability of KKLEB cystic fibrosis airway cells | KKLEB CF airway cells viability, ATPlite luminescence, overnight; stronger effect = lower value; cells stimulated with P. aeruginosa culture filtrate | hit rate 0.36% among 360,000 | activity change (cytotoxicity), % at 5 µM;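 active = corrected activity change at or below -50% at 5 µM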
MITF TRPM1 inh: MITF TRPM1 promoter inhibition in SK-MEL-5 cells | SK-MEL-5 TRPM1 promoter luciferase, 24 h | inhibition, % at 12.5 µM | hit rate 0.83% among 330,000 | AID 488899;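 active = mean inhibition across replicates of 60% or more, whatever share of single replicates reaches that level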
* hit, by the source's call; ? = inconclusive; · = not tested or not shown. An excerpt weighted towards active compounds, which were near 2.9% of everything screened.

SMILES | Shn3 3UTR inh | CF NFkB block | Peg3 promoter | LMP1 NFkB inh | KKLEB tox | MITF TRPM1 inh
Cc1nc2ccccc2c2c1CC(C(C)(Cl)Br)O2 (stereo not drawn) | 90* | 25 | 6 | 18 | -5 | 26
COc1ccccc1NS(=O)(=O)c1ccc(N/N=C/c2c(C)nn(-c3ccccc3)c2N2CCCC2)c([N+](=O)[O-])c1 | -1 | 24 | 25 | 7 | -16 | 2
CC1(C)CC(=O)C2=C(C1)N=C1c3ccccc3C(=O)C1C2c1ccc(Cl)cc1 (stereo not drawn) | 28 | 35 | 58* | 7 | 4 | 20
N=C1/C(=C/c2cccn2Cc2ccc(Cl)cc2)C(=O)N=C2SC=CN12 | 6 | 34 | 24 | 3 | -50* | -4
Cc1ccc(S(=O)(=O)N2C[C@H]3C(=O)C[C@@H](c4ccccc4)N(S(=O)(=O)c4ccc(Br)cc4)[C@H]3C[C@H]2c2ccccc2)cc1 | 4 | -21 | 6 | · | -8 | ·
O=C(C#Cc1ccccc1)c1ccc([N+](=O)[O-])cc1 | 95* | 20 | 108* | 26 | -4 | 69*
COCCNC(=O)C1CCCN(Cc2ccc(C#N)cc2)CC1 (stereo not drawn) | 4 | -1 | -2 | · | -1 | ·
CC1(C)CC(N=c2cc(-c3ccccc3)oc3ccc(Cl)cc23)CC(C)(C)N1 | -143 | 2 | 108* | -53 | -16 | 54
O=c1c2ccccc2sn1-c1ccccc1F | 7 | 34 | -3 | 3 | 3 | ·
O=C(N[C@H]1C/C=C\C[C@@H](CC(=O)N(CCO)Cc2ccccc2)C(=O)NC[C@H](c2ccccc2)OC1=O)OCC1c2ccccc2-c2ccccc21 | -6 | -9 | 75* | -2 | -7 | ·
O=C1C=CC(=O)N1c1ccc2c(c1)C(NC(=O)C(F)(F)F)c1ccccc1-2 (stereo not drawn) | 71 | 40 | 102* | -5 | -9 | 86*
CN(C)CCCN(Cc1ccccc1)C(=S)Nc1cccc(C(F)(F)F)c1 | 8 | 10 | 13 | -5 | -1 | 2
Cc1ccc(C(=O)N(C)CC(=O)Nc2ccc(Cl)c(C(F)(F)F)c2)cc1S(=O)(=O)N1CCCCC1 | 31 | 16 | 27 | 9 | -32 | 4
CC(C)CC1C(=O)N(Cc2cn(CC3CCCCC3)nn2)CCS(=O)(=O)N1Cc1ccc(-c2cccc(CO)c2)cc1 (stereo not drawn) | 49 | 46 | 23 | 7 | -13 | ·
CCCCCC(=O)N1C[C@@H](n2cc(C3CC3)nn2)[C@H](O)C[C@@H]1c1ccc(C)cc1 | 17 | -18 | 22 | 0 | 4 | ·
C=CS(=O)(=O)c1sc(Cl)c(N2CCOCC2)c1[N+](=O)[O-] | 81 | 31 | 106* | -2 | -4 | 32
CC[C@]12c3[nH]c4ccc(Cl)cc4c3CCN1C(=O)[C@@H](CC(=O)NCC13CC4CC(CC(C4)C1)C3)C[C@@H]2C(=O)N1CCN(C(=O)c2ccco2)CC1 | 80 | 16 | 67* | 10 | -7 | 43
Clc1ccc2c(NCCNC3CCCCC3)ccnc2c1 | 45 | 12 | 84* | 2 | -17 | 95*
Cc1nnc(NC(=O)CCS(=O)(=O)c2ccccc2)s1 | -8 | -15 | 15 | 18 | 0 | -1
CCN(CC)c1ccc(N)cc1 | ? | 28 | 18 | ? | -15 | 86*
Cc1ccc(C(=O)CSc2nnnn2C(C)C)c(C)c1 | 22 | 4 | 2 | 46* | -9 | 3
CC1(C)CC(=O)C(CC(=O)c2ccccc2)=C(NN=C(N)N)C1 | -15 | 8 | 14 | 0 | 0 | ·
O=C(CSC(=S)N1CCCC1)N(Cc1nnc(-c2ccccc2Cl)o1)C1CC1 | 11 | -8 | 0 | -1 | 7 | 2
CCN1CCN(Cc2ccc(NC(=O)c3cc(NC(=O)c4cc(-c5ccc(OC)cc5)n[nH]4)cc(OC)c3)cc2C(F)(F)F)CC1 | 9 | 14 | 32 | -2 | -10 | 99*
COc1ccc(CCN2C(=O)c3cccc4c(C(=O)N5CCCCC5)ccc(c34)C2=O)cc1OC | 48 | -12 | 89* | 10 | 2 | 49
SMILES | Shn3 3UTR inh | CF NFkB block | Peg3 promoter | LMP1 NFkB inh | KKLEB tox | MITF TRPM1 inh
COc1cccc2c1C(CO)N1C(C#N)C3CC(C(=O)O)C(C1C2)N3C (stereo not drawn) | -94 | 96* | 108* | 89* | -52* | 67*
COc1ccc(Nc2ncnc3sccc23)cc1OC | -1 | 0 | -33 | · | 8 | -50
COCCNc1nc(Nc2ccc(C#N)cc2)c2sccc2n1 | 15 | 14 | 3 | · | -19 | ·
CCC(=O)N1CCN(c2nc(CC)nc3sc4c(c23)CCCC4)CC1 | -5 | 12 | 3 | -1 | -14 | 3
Cc1c(C#N)c(NC(=O)CCl)n(Cc2cccs2)c1C | 97* | 24 | 50 | -30 | -28 | 77*
COc1ccc(/C=C2/SC(=S)N(CCC(=O)O)C2=O)cc1 | 52 | 10 | 19 | 33 | 0 | 61*
Cc1ccc(-n2nc3c(N4CCC(C(=O)NCc5ccccc5C)CC4)nnc(C)c3c2C)cc1 | 32 | 28 | 89* | 2 | -15 | 94*
CCCN1Cc2cccc(C(=O)N3CCN(c4cc(Cl)ccc4C)CC3)c2C1=O | 13 | 4 | 9 | 3 | -23 | ·
CC1=C(C)CS(=O)N(S(=O)(=O)c2ccccc2)C1 (stereo not drawn) | 24 | 4 | 5 | 11 | 3 | 0
O=C(Nc1cccc(S(=O)(=O)N2CCCCC2)c1)c1ccc2c(=O)n3c(nc2c1)CCCCC3 | 63 | 6 | 90* | 11 | 6 | 52
Nc1ccc(-c2nc3ccccc3[nH]2)cc1 | -70 | -16 | -244 | -6 | -11 | -6
Cc1onc(-c2ccccc2)c1C(=O)NC(=S)NNC(=O)c1ccccc1O | 41 | -3 | 17 | 40 | -2 | 15
Cc1cc(NC(=O)c2ccc(S(=O)(=O)N3CCCC3)cc2)nc2c1c(=O)oc1ccccc12 | 21 | 47 | 47 | -2 | -54* | 23
C/C(=N\Nc1cccc2cccnc12)c1ccccn1 | 12 | -26 | -113 | -42 | -30 | -47
C[C@@H]1CN([C@@H](C)CO)C(=O)Cc2cc(NC(=O)Nc3ccc(F)cc3)ccc2O[C@@H]1CN(C)Cc1ccc(Cl)c(Cl)c1 | 27 | 52* | 85* | -16 | -20 | 20
CCNC(=O)C1(C)CCN(Cc2csc(-c3ccccc3)n2)C1 (stereo not drawn) | -5 | -21 | -107 | · | 15 | ·

Source: PubChem
